Compound activity deposited in PubChem BioAssay by National Center for Advancing Translational Sciences (NCATS).
DT40 TDP1 CPT: qHTS for Inhibitors of human tyrosyl-DNA phosphodiesterase 1 (TDP1): qHTS in cells in presence of CPT | 12% of 420,000 active | chicken DT40 Tdp1-/-;hTDP1 cells + 20 nM CPT, ATP luminescence, 48 h | Potency, µM (titrated, usually from 46.2 µM), for inactives: top-dose activity change, negative = growth inhibition, hits mostly inhibitors; note: % is set by controls: 0 for no effect and ±100 for the full control effect; nearly all actives have a fitted effect of over 55% in size
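Chicken DT40 Tdp1-/- cells complemented with human TDP1, 400 cells/well, exposed to compounds plus 20 nM camptothecin for at least 48 h at 37 C; viability read as ATP content by CellTiter-Glo luminescence.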
TDP1 cell noCPT: qHTS for Inhibitors of human tyrosyl-DNA phosphodiesterase 1 (TDP1): qHTS in cells in absence of CPT. DT40 Tdp1-/- hTDP1 cells, no CPT, ATP luminescence, 48 h. Potency, µM (titrated, usually from 46.2 µM), without a hit: at the highest dose activity change, negative = growth inhibition, most hits filed as inhibitors. 15% of 420,000 active; note: % is set by controls: 0 for no effect and ±100 for the full control effect; nearly all actives have a fitted effect of over 55% in size
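Growth kinetics read by CellTiter-Glo luminescence after ≥48 hr at 37 °C. Cells: DT40 Tdp1-/- stably carrying human TDP1, 400 per well, compound exposure in the absence of CPT (DMSO vehicle).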
S2 tox: Viability Counterscreen for Primary qHTS for Inhibitors of ATXN expression; S2 cells (HEK-293 line with an ATXN2-luciferase reporter) viability, CellTiter-Fluor protease fluorescence, 24 h; Potency, µM (top dose mostly 56.7 µM), most hits filed as cytotoxic; 0.49% of 400,000 active; AID 651635, 2014; note: nearly all actives have a fitted effect of over 40% in size
TGFb inhibitor: qHTS for Inhibitors of TGF-b; 1.2% of 410,000 active; HepG2 CAGA-GFP TGF-b/SMAD3 reporter, GFP fluorescence, 18 h; TGF-beta stimulated, 500 pg/mL final; Potency, µM (top dose mostly 46.1 µM), without a hit: at the highest dose activity, negative = inhibition, actives largely listed as inhibitors; note: % is set by controls: 0 for no effect and ±100 for the full control effect; nearly all actives have a fitted effect of over 65% in size
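GFP signal (ex488/em500-530) from TGF-beta-stimulated HEPG2 CAGA-GFP cells, 500 pg/mL final, 18 h at 37 degrees C in DMEM plus 1% FBS, normalized to unstimulated and DMSO-stimulated controls.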
HepG2 viability: qHTS for Inhibitors of TGF-b: Cytotox Counterscreen; HepG2 CAGA-GFP viability, ATP luminescence, 18 h; Potency, µM (doses to about 46.1 µM), for inactives: at the highest dose activity change, negative = cytotoxicity, usual class: cytotoxic; 0.76% of 410,000 active
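CellTiter-Glo luminescence gave cytotoxicity after 18 hours at 37 degrees C. The cells were HepG2 CAGA-GFP in 1% FBS DMEM, stimulated with 500 pg/mL TGF-beta after compound addition. %Activity was normalised to no-cell wells (complete cell-killing) and DMSO (no toxicity), and curves were fitted and classified.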
ATXN2 expr inh: Primary qHTS for Inhibitors of ATXN expression | HEK-293 ATXN2-luciferase reporter, luminescence, 24 h | Potency, µM (titrated, usually from 57 µM), for the others: top-dose activity change, negative = inhibition, hits mostly inhibitors | 0.72% of 360,000 active | AID 1745845, 2022; note: % is set by controls: 0 for no effect and ±100 for the full control effect; nearly all actives have a fitted effect of over 55% in size
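qHTS (up to 57 uM final) was run with 24 h compound exposure of reporter cells at 37 °C. Each well was multiplexed: SteadyGlo luminescence measured ATXN2-luciferase expression after a fluorogenic Gly-Phe-AFC viability readout (25 uM final).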
Active calls of the source: *; i = inactive; ? = inconclusive; / = no result shown; ! = not active in a repeat. Sampled rows, rich in hits. Any-hit rate of the full collection: about 17%. Calls come from the whole dose curve; as a rule, active = well fitted curve in the direction sought with a large enough effect; inconclusive = small, poorly fitted or top-dose-only effect, or another doubt; inactive = no such curve, though single readings can be large; an effect the other way counts as inactive or inconclusive. Potency is the fitted concentration of half-maximal effect.

SMILES	DT40 TDP1 CPT	TDP1 cell noCPT	S2 tox	TGFb inhibitor	HepG2 viability	ATXN2 expr inh
O=C(C[C@H]1C[C@@H]2c3cc(NS(=O)(=O)c4ccccc4)ccc3O[C@@H]2[C@H](CO)O1)N1CCOCC1	-14%	-12%	i	1%	-3%	8%
COc1ccc(C(=O)C2C(c3ccc(-c4ccccc4[N+](=O)[O-])o3)NC(=O)NC2(O)C(F)(F)F)cc1 (centres undefined)	21µM*	18µM*	i	-3%	-8%	-10%
CCc1cccc(CC)c1NC(=O)c1c(C)oc2ccc(O)c(CN3CCCC3)c12	?	?	16µM*	-10%	-29%	-25%
COc1cc(/C=N/Nc2ccccc2[N+](=O)[O-])cc(OC)c1O	?	6.5µM*	?	-6%	-2%	-9%
NS(=O)(=O)c1cccc(NC(=O)c2cncc(Br)c2)c1	-8%	11%	i	0%	-10%	-3%
Cn1cc(S(=O)(=O)N2CCCCCC2)cc1C(=O)N1CCN(c2cccc(Cl)c2)CC1	15µM*	?	?	?	-17%	0%
CNC(=O)[C@@H]1C[C@H](NC2CCCCCCC2)CN1Cc1cccc(OC)c1OC	?	-28%	i	/	/	/
O=C(O)c1ccc(N2C(=O)CC(N3CCN(c4cccc(Cl)c4)CC3)C2=O)cc1 (centres undefined)	-27%	3.3µM*	i	20%	19%	/
COc1ccccc1-c1sc2cc3c(cc2c1-c1ccc(OCCN2CCCCC2)cc1)OCO3	16µM*	12µM*	?	?	10µM*	?
COc1cccc(NC(CNS(=O)(=O)c2ccc(Cl)cc2)c2ccccc2)c1 (centres undefined)	?	16µM*	?	11µM*	-101%	?
CCCc1nc(SCC(=O)Nc2nc3c(s2)CCCC3)c2ccccc2n1	?	-1%	i	?	-52%	-12%
COc1cccc(-c2cn3c(n2)sc2cc(C(=O)NC4CCCCCC4)ccc23)c1	?	?	/	?	-26%	/
CC(=O)Nc1ccc(NC(=O)C2(c3cccs3)CCOCC2)cc1	-7%	-17%	/	0%	0%	/
CCc1ccccc1NC(=O)CCC(=O)N1CCN(C(C)=O)CC1	-3%	6%	i	1%	-11%	/
CCOc1ccc(CC(=O)NCCc2sc3nc(-c4ccc(OC)cc4)nn3c2C)cc1	?	?	/	-20%	-11%	/
O=S(=O)(O)Sc1ccccc1	23µM*	21µM*	i	-10%	-10%	/
O=C(COC(=O)c1cc(Br)c(Br)s1)NCCC1=CCCCC1	23µM*	21µM*	?	-38%	-4%	?
Cc1onc(-c2ccccc2)c1C(=O)NNC(=S)NC(=O)c1ccc(Br)cc1	?	?	i	0%	-34%	0%
COc1cccc(NC(=O)CN2CCN(S(=O)(=O)c3ccc(F)cc3)CC2)c1	-18%	-16%	i	-20%	-13%	-19%
Cc1ccc(S(=O)(=O)n2c(N)nc3cc(C)c(C)cc32)cc1	?	?	i	-20%	-19%	9%
O=C(CCCC(=O)N1CCN(c2ccccc2F)CC1)c1ccccc1	?	-20%	i	-12%	-17%	57%
CCCCc1ccc(NC(=O)CSc2nc(=O)n(CCN(C)C)c3c2CCC3)cc1	?	?	?	?	-84%	-12%
COc1ccc(NC(=O)Cc2csc(COc3cccc(C)c3)n2)cc1OC	18µM*	26µM*	i	0%	-25%	-28%
CCOC(=O)c1c(C)oc2nc(C)nc(N3CCN(c4cccc(C(F)(F)F)c4)CC3)c12	9.2µM*	5.2µM*	i	-12%	-34%	-18%
Cc1ccc(OCc2ccc(C(=O)Nc3c(C)nn(Cc4c(F)c(F)c(F)c(F)c4F)c3C)o2)c([N+](=O)[O-])c1	13µM*	18µM*	?	?	-5%	-24%
SMILES	DT40 TDP1 CPT	TDP1 cell noCPT	S2 tox	TGFb inhibitor	HepG2 viability	ATXN2 expr inh
C=CCn1c(SCc2c(C)noc2C)nc2cc(C(=O)O)ccc2c1=O	?	?	?	-25%	6%	11%
CNc1nc(N)c([N+](=O)[O-])c(N2CCCCCC2)n1	0%	16%	i	-21%	-4%	-6%
CCC(C)NS(=O)(=O)c1ccc(-c2csnn2)s1 (centres undefined)	-3%	-20%	i	-2%	-12%	2%
COc1ccc(S(=O)(=O)N2CCOCC2)c2ccccc12	-10%	-18%	i	-16%	-5%	/
COC(=O)c1scc(C)c1NC(=O)Cc1ccccc1	9%	-12%	i	-26%	2%	2%
O=C(Cc1ccc(Cl)cc1)NCCc1c[nH]c2ccccc12	18µM*	?	i	-1%	-18%	-1%
Cc1ccc(/C=C/C(=O)c2nc3ccccc3[nH]2)cc1	21µM*	16µM*	i	?	-68%	7%
CC(=O)OC1(C(C)=O)CCC2C3CC(Cl)C4=CC(=O)CCC4(C)C3CCC21C (centres undefined)	?	23µM*	i	14%	-12%	-14%
O=C(CCN1C(=O)c2ccccc2S1(=O)=O)N1CCN(c2cccc(Cl)c2)CC1	?	16µM*	i	-2%	-10%	0%
CC1(C)Cc2c(sc3nc(-c4cccs4)n(N)c(=O)c23)CO1	16µM*	23µM*	?	-17%	-9%	-15%
